USP2a inh = qHTS Assay for Inhibitors of Ubiquitin-specific Protease USP2a Using CHOP2 as the Reporter | hit rate 0.01% among 330,000 | Ubiquitin carboxyl-terminal hydrolase 2 (Homo sapiens), O75604 | Potency, µM (series often up to 38.3 µM), hits mostly inhibitors | AID 463254, 2010 | USP2 core, Ub-CHOP2 coupled fluorogenic reporter, 485/531
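Cell-free coupled assay: 10nM USP2 core preincubated 30min RT with compound in Tris-HCl pH 8.0/CaCl2/CHAPS buffer, then 25nM Ub-CHOP2 and 25nM reporter substrate; fluorescence (Ex 485/Em 531) read after 60min RT, normalized to NEM inhibition, concentration-response curves fitted.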
Integrin act MD = qHTS for Activators of Integrin-Mediated Alleviation for Muscular Dystrophy; alpha7betagal myoblasts, beta-gal FDG fluorescence, 48 h; Potency, µM (titrated, usually from 38.3 µM), hits mostly activators; hit rate 0.064% among 350,000; AID 624291, 2012; further: nearly all actives have a fitted effect of over 60% in size
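alpha7betagal+/- myoblasts (passage 13, 250/well) treated 48 h at 37C with compounds at 1:260 dilution of DMSO stock. Lysed, then beta-galactosidase activity read as FDG fluorescence (ex 480/em 540) after 30 min, with pre-read for autofluorescence.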
IL2 activator = qHTS of IL-2 Activators; IL-2 activation reporter assay, cell-based qHTS; stimulated with anti-CD3/CD4/CD28 beads; in transgenic mouse T cells; activation, % (series mostly up to about 46 µM); hit rate 0.065% among 360,000; in the data active means activation above about 50%; inconclusive means mostly about 30% to 49%
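Quantitative HTS in unstimulated transgenic mouse T cells, with memory T cells as non-tolerant control and PMA/ionomycin as tolerance-bypass control. Compound pretreatment lasted 60 minutes before 18 h bead stimulation; EGFP/DsRed fluorescence read.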
PKM2 activator = qHTS Assay for Activators of Human Muscle isoform 2 Pyruvate Kinase | Potency, µM (doses to about 57.5 µM), most hits filed as activators | AID 1631, 2009 | Pyruvate kinase PKM (Homo sapiens), P14618 | hit rate 0.34% among 260,000 | purified PKM2, Kinase-Glo ATP luminescence, activation; response scale: 0% is enzyme alone, no compound; further: nearly all actives have a fitted effect of over 55% in size
Target sequence (P14618 whole entry, looked up, canonical isoform): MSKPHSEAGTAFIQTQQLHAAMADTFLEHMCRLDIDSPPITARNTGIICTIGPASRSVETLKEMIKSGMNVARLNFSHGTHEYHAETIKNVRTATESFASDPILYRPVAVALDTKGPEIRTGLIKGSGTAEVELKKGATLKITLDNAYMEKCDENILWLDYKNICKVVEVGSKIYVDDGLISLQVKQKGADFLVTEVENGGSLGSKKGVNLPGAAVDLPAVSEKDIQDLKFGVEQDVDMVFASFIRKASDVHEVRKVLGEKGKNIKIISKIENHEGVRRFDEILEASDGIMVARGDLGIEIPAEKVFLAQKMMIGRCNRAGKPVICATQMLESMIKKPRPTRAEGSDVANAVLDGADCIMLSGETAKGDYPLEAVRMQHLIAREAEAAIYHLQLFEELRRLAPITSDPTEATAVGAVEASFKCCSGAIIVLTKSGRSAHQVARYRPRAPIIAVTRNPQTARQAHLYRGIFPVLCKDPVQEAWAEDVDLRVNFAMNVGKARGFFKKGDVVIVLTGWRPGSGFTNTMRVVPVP
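hPK-M2, >95% pure; 0.1 mM ADP / 0.5 mM PEP final; imidazole pH7.2 buffer w/ 7 mM MgCl2, 50 mM KCl; 1 h RT; Kinase-Glo lum. Intermediate enzyme activity for dual inhibitor/activator qHTS.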
ClpP mod = qHTS Assay for Activators of ClpP; Potency, µM (doses to about 57.5 µM); hit rate 1.9% among 340,000; purified B. subtilis ClpP, FRET peptide cleavage, 20 min; ATP-dependent Clp protease proteolytic subunit (Bacillus subtilis (strain 168)), P80244; active means well fitted falling curve with a large enough effect; inconclusive means small, poorly fitted or top-dose-only effect; inactive means no such curve, though single readings can be large or run the other way; further: the source files actives as falling curves though it sought activators and does not explain the sign; nearly all actives have a fitted effect of over 65% in size
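FRET quenching reversal measured ClpP activation: 10 microg/mL B. subtilis ClpP at pH 8 with the FRET-FV decapeptide, read at 430 nm after 320 nm excitation. The 20-min minus 0-min signal was scaled between DMSO/no-enzyme wells and ADEP (5.8 microM final).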
Pin1 inh = qHTS Assay to Find Inhibitors of Pin1; Peptidyl-prolyl cis-trans isomerase NIMA-interacting 1 (Homo sapiens), Q13526; Pin1 FP peptide displacement, HiFluor488, 10 min; Potency, µM (doses to about 115 µM), hits mostly inhibitors; hit rate 0.009% among 390,000; AID 504891, 2011; active means well fitted inhibition curve with a large enough effect in the polarisation, with a control signal flat, not every such curve was filed as active; inconclusive means small, poorly fitted or top-dose-only effect, or effect the other way, or a change in a side signal; inactive means no such curve, though single readings can be large or run the other way; the % refers to the polarisation
Target sequence (Q13526 whole entry, looked up): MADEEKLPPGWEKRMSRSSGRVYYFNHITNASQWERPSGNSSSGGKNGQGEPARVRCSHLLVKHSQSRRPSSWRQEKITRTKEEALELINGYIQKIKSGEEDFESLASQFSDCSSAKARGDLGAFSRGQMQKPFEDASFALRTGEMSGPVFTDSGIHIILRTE
A number is an active result; n = inactive; u = inconclusive; x = not tested or not shown; [ ] = dose if it differs, or a comment. The list is not random: actives were taken first. Their share in the collection is about 1.9%. Unless noted, the call rests on the fitted dose curve; in most records, active means well fitted curve in the direction sought with a large enough effect; inconclusive means small, poorly fitted or top-dose-only effect, or another doubt; inactive means no such curve, though single readings can be large; an effect the other way counts as inactive or inconclusive.

SMILES | USP2a inh | Integrin act MD | IL2 activator | PKM2 activator | ClpP mod | Pin1 inh
COc1ccc(C(=O)Nc2ccc(-c3nc4ccccc4s3)c(Cl)c2)cc1Cl | x | x | x | x | n | n
C[C@H](NC(N)=O)C(=O)N1CCN(S(=O)(=O)c2ccc3ccccc3c2)CC1 | n | n | n | u | x | n
CC(=NNC(=S)N1CCCCC1)c1cccc(C)n1 | x | n | n | x | 25µM | n
Cc1cc(=O)oc2cc(OCC3CC(c4ccc(Cl)cc4)=NO3)ccc12 (stereo unspecified) | n | n | n | n | 28.2µM | n
CCCCn1c(-c2ccco2)n[nH]c1=S | n | n | n | n | 22µM | n
O=C(COc1cc2oc(=O)c3c(c2cc1Cl)CCCC3)NCC1CCC(C(=O)O)CC1 (stereo unspecified) | n | 7.1µM | n | x | n | n
CCOC(=O)N1CCN(C(=O)Nc2ccc3nc(C)c(C)nc3c2)CC1 | n | n | n | n | 28µM | n
CN(C)C(=O)CSc1nnc(-c2cc(-c3cccs3)nc3ccccc23)o1 | n | n | n | n | 25.1µM | n
CCN(CC)S(=O)(=O)c1ccc(C)c(NC(=S)NNC(=O)C2CC2)c1 | n | n | n | n | 25µM | n
CCOc1ccc(Nc2nc3c(C)cccc3cc2C#N)cc1 | n | n | 57 | n | n | u
COC(=O)C1CSC(C(=O)OC)N1C(=O)Nc1ccc(Cl)c(Cl)c1 (stereo unspecified) | n | n | n | n | n | n
Cc1sc2ncnc(-n3cnc4ccccc43)c2c1C | n | n | n | n | 28µM | n
COc1ccc(-c2nc3ccccc3o2)cc1OC | n | n | n | n | n | n
Cc1ccc(CN2CCN(/N=C/c3sccc3C)CC2)c(C)c1 | n | n | n | n | 28µM | n
COCc1cc(C)nc(N2CCCCC2)c1C#N | n | n | n | n | 22.4µM | n
C/C=C\C=C/C(=O)Nc1cccc(C2=NOC3(C2)C[C@H](C(N)=O)N(C(=O)c2ccc(OC)cc2)C3)c1 (stereo partly specified) | n | n | n | 14.1µM | n | u
O=C(Cc1ccccc1)Nc1cccc(-c2nc3cccnc3s2)c1 | x | x | x | x | 35µM | n
O=c1ccsn1Cc1ccccc1 | n | n | n | 5.01µM | n | n
CC(C)C(=O)NC(c1ccccc1Cl)c1c(O)ccc2ccccc12 (stereo unspecified) | n | n | n | n | 25µM | n
O=c1[nH]c2cc3c(cc2cc1C(c1nnnn1Cc1ccccc1)N1CCN2CCCC2C1)OCCO3 (stereo unspecified) | n | n | n | n | 25.1µM | n
CSc1nc2ccc(NS(=O)(=O)c3ccc4c(c3)OCCO4)cc2s1 | n | n | n | 16µM | n | n
CC(C)(C)c1ccc(Cn2cnc(-c3ccc([N+](=O)[O-])cc3)c2)cc1 | n | n | n | n | 10µM | n
COc1ccc(C(=O)N(Cc2ccccc2)Cc2cccs2)c(O)c1 | x | x | x | x | x | n
CCNC(=S)N(CCc1ccc(OC)c(OC)c1)Cc1cc2cc(OC)ccc2[nH]c1=O | n | n | n | n | x | n
COc1ccc(C(NC(=O)C(C)C)c2c(O)ccc3ccccc23)cc1 (stereo unspecified) | n | n | n | n | n | n
SMILES | USP2a inh | Integrin act MD | IL2 activator | PKM2 activator | ClpP mod | Pin1 inh
Oc1ccc2ccccc2c1CN1CCOCC1 | n | n | n | n | x | n
CCN(CC)C(=O)c1c([N+](=O)[O-])c(C(C)(C)C)nn1C | n | n | n | n | 25.1µM | n
O=C(NC1CCCCCC1)c1ccc2nc3cc(Cl)ccc3c(=O)n2c1 | n | n | n | n | 25µM | n
CC1(C)OC(=O)C2(Cc3cc([N+](=O)[O-])ccc3N3CCCCC32)C(=O)O1 (stereo unspecified) | x | x | x | x | n | n
Cc1ccc(CN2[C@H]3CCCC[C@@H]3OCCS2(=O)=O)cc1 | x | x | x | x | n | x
Brc1ccc2[nH]c3c(N4CCc5ccccc5C4)ncnc3c2c1 | n | n | n | n | 32µM | n
Cc1nn2c(nc(N3CCCCC3)c3ccccc32)c1C=O | n | n | n | n | 13µM | n
Clc1ccc(C2=CC(c3ccco3)n3ncnc3N2)cc1 (stereo unspecified) | n | n | n | n | 31.6µM | u
c1ccc(CNc2ccc3ccccc3n2)nc1 | n | n | n | n | 28µM | u
Cc1cc2c(s1)c1cnn(Cc3ccc(Br)cc3)c(=O)c1n2C | x | x | x | x | x | n
CC(C)Oc1ccc(-c2csc(N3CCC(C(N)=O)CC3)n2)cc1 | x | x | x | x | x | n
Cc1ccc(NC(=O)c2cnn3c2NC(=C2CC2)C=C3C(F)F)cc1 | x | x | x | x | n | x
Cn1c(SCC(=O)NCc2ccco2)nnc1-c1cccc(NC(=O)c2ccccc2)c1 | x | x | x | x | n | x
CCCCC(CC)Cn1c(N)c(C#N)c2nc3ccccc3nc21 (stereo unspecified) | n | n | n | n | 31.6µM | n
COC1CCCCC1NS(=O)(=O)c1ccc(Cl)cc1 (stereo unspecified) | n | n | n | n | n | n
Nc1nnc(-c2cn(-c3ccccc3)nc2-c2ccc(Cl)cc2)o1 | n | n | n | n | x | n
O=C(NCc1cccc(Cl)c1)c1cc2c(s1)-c1ccccc1SC2 | x | x | x | x | u | n
C#CCCOC(=O)N1C2=NC(C(=O)OC)=C(C(=O)OC)[C@@H]3N(CC#CC)c4ccccc4[C@]23C[C@H]1C(=O)OC | x | x | x | n[11.5 µM] | x | x
CCOC(=O)c1sc2nc(N3CCOCC3)c3c(c2c1N)CC(C)(C)N(C)C3 | n | n | n | n | 7.1µM | n
O=S(=O)(c1ccc(OC(F)(F)F)cc1)N1CCN(c2nc(-c3cccs3)nc3ccccc23)CC1 | x | x | x | x | n | n
Cc1ccc(CNC(=O)c2c[nH]c3ccc(S(=O)(=O)N4CCOCC4)cc3c2=O)cc1 | x | x | x | x | 28µM | n
Cc1nc2ccc(NC(=O)N3CCCCC3)cc2nc1C | n | n | n | n | 14µM | n
OC(CBr)C[n+]1cc(Br)cc2ccccc21 (stereo unspecified) | x | x | x | x | n | x
N#Cc1nc(-c2ccccc2)oc1NCc1ccco1 | n | n | n | n | n | n
O=C(C[n+]1ccccc1Cl)c1ccc(O)c(O)c1 | x | x | x | x | n | x
COC(=O)c1c(-c2cccs2)csc1NC(=O)COc1c(C)ccc(C)c1C | x | x | x | x | u | n

Source: PubChem
